Measurements published in PubChem BioAssay (NCATS).
Inconclusive results are not listed. Calls of active or inactive are those of the source. Unless noted, calls come from the whole dose curve.

Legend:
[1] = target: Peroxisome proliferator-activated receptor delta (Homo sapiens) (UniProt Q03181); assay: qHTS assay for small molecule agonists of peroxisome proliferator-activated receptor delta signaling (AID 588534);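 note: 0% = DMSO basal wells and 100% = positive control agonist at 10 µM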
How it was run: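 Cells carrying a PPAR-delta beta-lactamase reporter were treated with compounds for 18 h at 37 °C in agonist mode. CCF4 fluorescence was read after 2 h; EC50 and efficacy from Hill fits.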

[2] = target: Vitamin D3 receptor (Homo sapiens) (UniProt P11473); assay: qHTS assay for small molecule agonists of vitamin D receptor signaling (AID 588543);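 note: 0% = DMSO basal and 100% = reference agonist control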
Chain of Vitamin D3 receptor (Homo sapiens) (P11473 whole entry, looked up): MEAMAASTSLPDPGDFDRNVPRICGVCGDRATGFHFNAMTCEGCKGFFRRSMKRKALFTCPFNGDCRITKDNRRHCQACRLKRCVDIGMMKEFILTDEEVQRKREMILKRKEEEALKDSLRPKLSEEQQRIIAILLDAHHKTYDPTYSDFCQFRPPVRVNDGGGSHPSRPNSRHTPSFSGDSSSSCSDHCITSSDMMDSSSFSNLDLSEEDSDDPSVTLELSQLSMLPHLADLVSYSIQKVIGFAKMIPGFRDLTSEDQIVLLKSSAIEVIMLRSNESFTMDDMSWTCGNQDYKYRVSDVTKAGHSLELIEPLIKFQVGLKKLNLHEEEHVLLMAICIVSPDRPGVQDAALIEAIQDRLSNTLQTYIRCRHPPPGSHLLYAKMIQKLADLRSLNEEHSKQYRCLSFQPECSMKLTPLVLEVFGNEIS
How it was run: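 GeneBLAzer VDR-UAS-bla HEK293T cells in 2% charcoal-stripped FBS medium were dosed with compound titrations for 16 h at 37 °C; CCF4 β-lactamase readout (405 nm ex, 460/530 nm em). EC50 and efficacy from Hill fits, normalized to 50 nM calcitriol (100%) and DMSO (0%).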

[3] = qHTS assay for small molecule activators of the nuclear factor-kappa B (NF-kB) signaling pathway (AID 651749; active = well fitted activation curve with a large enough effect in the signal ratio; the % refers to the signal ratio; note: series mostly up to about 77 µM; % of control where 0% means no effect); details: NF-kB-bla ME-180 cells, beta-lactamase FRET ratio, 16 h; activation: stronger effect = higher value
How it was run: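 Screening used 2,000 ME-180 reporter cells per well exposed to pinned compound (23 nL) or DMSO; after 16 hr at 37C, beta-lactamase expression under NF-kB control was assessed through FRET.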

[4] = target: Peroxisome proliferator-activated receptor alpha (Homo sapiens) (UniProt Q07869); assay: qHTS assay for small molecule agonists of the peroxisome proliferator-activated receptor alpha (PPARalpha) signaling pathway (AID 651778; active = well fitted curve in the direction sought with a large enough effect; an effect the other way counts as inactive or inconclusive; note: potency is the fitted concentration of half-maximal effect; for max response: % of control where 0% means no effect); details: PathHunter PPARalpha complementation, chemiluminescence, 6 h; max response: stronger effect = higher value
Chain of Peroxisome proliferator-activated receptor alpha (Homo sapiens) (Q07869 whole entry, looked up): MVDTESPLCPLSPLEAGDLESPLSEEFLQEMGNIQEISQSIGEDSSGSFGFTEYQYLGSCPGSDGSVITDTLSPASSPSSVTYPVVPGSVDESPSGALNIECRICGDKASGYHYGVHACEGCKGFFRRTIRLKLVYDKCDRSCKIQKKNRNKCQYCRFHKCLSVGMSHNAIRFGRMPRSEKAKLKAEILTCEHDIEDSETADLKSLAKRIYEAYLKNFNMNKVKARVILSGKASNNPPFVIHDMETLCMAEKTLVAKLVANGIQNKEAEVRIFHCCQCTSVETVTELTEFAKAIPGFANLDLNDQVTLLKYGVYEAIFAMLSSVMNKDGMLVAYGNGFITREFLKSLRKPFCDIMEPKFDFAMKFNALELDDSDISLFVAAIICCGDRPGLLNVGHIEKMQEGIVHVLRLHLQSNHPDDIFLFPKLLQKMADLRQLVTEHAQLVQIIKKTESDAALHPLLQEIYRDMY
How it was run: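 Cells plated at 2,000/well and held overnight at 37 C, 5% CO2, then compound added by pin tool for 6 hr; after PathHunter detection reagent and 60 min at room temperature, chemiluminescence from enzyme complementation was read.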

[5] = qHTS assay for small molecule agonists of the antioxidant response element (ARE) signaling pathway measured by Nrf2-dependant transcriptional activity (AID 720636; active = well fitted curve in the direction sought with a large enough effect in the repeat runs; an effect the other way counts as inactive or inconclusive;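 note: HepG2 cells with an ARE-driven luciferase reporter; % of control where 0% means no effect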)
How it was run: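 In HepG2 cells engineered with an Nrf2-responsive luciferase gene, ARE induction was quantified as luminescence after 16 hr compound treatment at 37 C.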

[6] = qHTS assay for small molecule agonists of the antioxidant response element (ARE) signaling pathway measured by Nrf2-dependant transcriptional activity - cell viability counter screen (AID 720653; active = well fitted curve in the direction sought with a large enough effect in the repeat runs; an effect the other way counts as inactive or inconclusive; note: % is set by controls: 0 for no effect and ±100 for the full control effect); details: ARE-bla HepG2 viability, CellTiter-Glo ATP luminescence, 16 h; max response: stronger effect = lower value
How it was run: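 ARE-bla HepG2 cells (2,000/well) rested 5 hrs at 37C/5% CO2, then exposed to compounds in DMSO for 16 hrs. Viability was read in the same wells as intracellular ATP by luminescence, 30 min at room temperature after reagent addition.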

[7] = qHTS assay for cell viability of HEK293 cells (AID 743288; active = well fitted curve in the direction sought with a large enough effect; an effect the other way counts as inactive or inconclusive; note: % is set by controls: 0 for no effect and ±100 for the full control effect; nearly all actives have a fitted effect of over 50% in size); details: ATP luminescence (CellTiter-Glo), 18 h; max response: stronger effect = lower value
How it was run: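 Parental HEK293 cells were seeded at 2,000 cells/well, rested at least 5 h at 37 C, then exposed to compounds in DMSO for 18 h at 37 C. Viability was read as ATP-dependent luciferase luminescence after 30 min at room temperature.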

[8] = qHTS assay for cell viability of the p53RE-bla HCT-116 cell line (AID 743292; active = well fitted curve in the direction sought with a large enough effect; an effect the other way counts as inactive or inconclusive; note: % is set by controls: 0 for no effect and ±100 for the full control effect; nearly all actives have a fitted effect of over 55% in size)
How it was run: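 Intracellular ATP of p53RE-bla HCT-116 cells measured by luciferase luminescence following 16 h compound incubation at 37 C; DMSO-only wells served as vehicle controls.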

[9] = target: Nuclear receptor subfamily 1 group I member 2 (Rattus norvegicus) (UniProt Q9R1A7); assay: qHTS assay for small molecule activators of the rat pregnane X receptor (rPXR) signaling pathway (AID 651751; call rule not given here; note: 0% is about no effect); details: rPXR reporter cells, luciferase (One-Glo), 24 h
Chain of Nuclear receptor subfamily 1 group I member 2 (Rattus norvegicus) (Q9R1A7 whole entry, looked up): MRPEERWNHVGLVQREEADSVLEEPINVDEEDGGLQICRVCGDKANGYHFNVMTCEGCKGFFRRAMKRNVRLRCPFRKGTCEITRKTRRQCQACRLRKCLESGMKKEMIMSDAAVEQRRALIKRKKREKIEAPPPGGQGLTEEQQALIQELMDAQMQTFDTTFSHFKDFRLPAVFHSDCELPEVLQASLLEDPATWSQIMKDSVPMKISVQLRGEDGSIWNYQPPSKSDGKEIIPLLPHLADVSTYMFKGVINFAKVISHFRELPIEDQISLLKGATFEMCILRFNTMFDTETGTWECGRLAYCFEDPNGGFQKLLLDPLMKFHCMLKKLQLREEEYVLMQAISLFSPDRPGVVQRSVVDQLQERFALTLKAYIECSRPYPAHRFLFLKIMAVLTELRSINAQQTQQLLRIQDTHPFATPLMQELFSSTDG

[10] = qHTS assay for small molecule antagonists of peroxisome proliferator-activated receptor delta signaling (AID 588535; active = well fitted inhibition curve with a large enough effect in the signal ratio, with a control signal flat, not every such curve was filed as active; the % refers to the signal ratio;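 for max response: cells co-treated with a PPAR-delta agonist as stimulator during compound exposure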); details: HEK293T PPARd-UAS-bla, beta-lactamase FRET ratio, 18 h; 460 nm channel
How it was run: (§1)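 Reporter: UAS-bla under PPAR-delta response element, HEK293T host. Medium: 2% charcoal/dextran FBS. Dosing: titration, 18 hrs, 37 C. Detection: CCF4, 2 hrs RT, 405 ex/460 and 530 em.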

[11] = target: Peroxisome proliferator-activated receptor delta (Homo sapiens) (UniProt Q03181); assay: as above
How it was run: as §1

[12] = target: Vitamin D3 receptor (Homo sapiens) (UniProt P11473); assay: qHTS assay for small molecule antagonists of vitamin D receptor signaling (AID 588541);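 note: receptor activated by calcitriol during compound treatment; series mostly up to about 77 µM; % is set by controls: 0 for no effect and ±100 for the full control effect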
How it was run: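 VDR-UAS-bla HEK293T cells (2000/well, 2% charcoal-stripped FBS) were treated with titrated compounds plus 1-alpha,25-dihydroxyvitamin D3 (50 nM or 3 nM final) for 16 h at 37 C. CCF4 beta-lactamase fluorescence was read; Hill fits gave IC50.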

[13] = target: Thyroid hormone receptor beta (Homo sapiens) (UniProt P10828); assay: qHTS assay for small molecule agonists of thyroid hormone receptor beta signaling (AID 588545);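 note: 0% = DMSO only and 100% = 10 nM T3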
Chain of Thyroid hormone receptor beta (Homo sapiens) (P10828 whole entry, looked up): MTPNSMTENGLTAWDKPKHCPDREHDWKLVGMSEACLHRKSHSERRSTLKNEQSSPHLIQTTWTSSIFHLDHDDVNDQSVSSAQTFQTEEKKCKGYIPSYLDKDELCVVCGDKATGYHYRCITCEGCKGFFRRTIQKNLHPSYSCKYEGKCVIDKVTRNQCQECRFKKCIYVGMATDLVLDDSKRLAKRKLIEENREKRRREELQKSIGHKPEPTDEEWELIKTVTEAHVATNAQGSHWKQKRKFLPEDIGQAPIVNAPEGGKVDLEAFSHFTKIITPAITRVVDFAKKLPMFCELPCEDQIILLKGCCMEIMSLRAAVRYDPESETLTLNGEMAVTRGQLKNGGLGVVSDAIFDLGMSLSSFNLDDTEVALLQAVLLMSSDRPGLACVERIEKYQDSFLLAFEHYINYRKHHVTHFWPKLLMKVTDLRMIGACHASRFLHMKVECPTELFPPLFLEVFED
How it was run: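 TR-UAS-bla GripTite HEK 293 cells (2500/well, medium with 2% charcoal/dextran FBS) were treated in agonist mode for 18 h at 37 C, titrated. Beta-lactamase was read by CCF4 ratio after 2 h; normalized to 10 nM T3 (100%) and DMSO, Hill-fitted for EC50 and efficacy.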

[14] = qHTS assay for small molecule antagonists of retinoid X receptor alpha signaling (AID 588546; active = well fitted inhibition curve with a large enough effect in the signal ratio, with a control signal flat, not every such curve was filed as active; the % refers to the signal ratio;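 note: cells stimulated with 9-cis-retinoic acid as agonist; % is set by controls: 0 for no effect and ±100 for the full control effect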); details: HEK293T RXRa-UAS-bla, beta-lactamase ratio, antagonist mode; measured here: W530 green channel, cytotoxicity proxy
How it was run: (§2)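 Beta-lactamase reporter inhibition, read as CCF4 fluorescence ratio (ex 405, em 460/530 nm) after 2 h at RT. HEK293T UAS-bla cells, 2500/well, were stimulated with 9-cis-RA at 500 or 100 nM final alongside test compound for 18 h at 37 C.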

[15] = target: Retinoic acid receptor RXR-alpha (Homo sapiens) (UniProt P19793); assay: as above; details: HEK293T RXRa-UAS-bla, beta-lactamase ratio, antagonist mode
Chain of Retinoic acid receptor RXR-alpha (Homo sapiens) (P19793 whole entry, looked up): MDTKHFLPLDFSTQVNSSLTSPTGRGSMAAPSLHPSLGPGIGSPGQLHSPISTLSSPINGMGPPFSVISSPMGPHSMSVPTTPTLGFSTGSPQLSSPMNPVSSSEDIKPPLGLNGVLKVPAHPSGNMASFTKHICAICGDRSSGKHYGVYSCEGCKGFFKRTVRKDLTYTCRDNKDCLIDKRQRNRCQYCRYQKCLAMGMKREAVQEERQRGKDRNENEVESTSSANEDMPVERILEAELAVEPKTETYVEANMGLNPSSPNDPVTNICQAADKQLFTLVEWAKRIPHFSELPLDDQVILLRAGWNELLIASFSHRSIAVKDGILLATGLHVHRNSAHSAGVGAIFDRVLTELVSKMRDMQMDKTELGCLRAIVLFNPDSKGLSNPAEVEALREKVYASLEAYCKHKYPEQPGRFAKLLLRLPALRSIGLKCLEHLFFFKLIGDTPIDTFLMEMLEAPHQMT
How it was run: as §2

[16] = qHTS assay for small molecule activators of the p53 signaling pathway (AID 651743; active = well fitted activation curve with a large enough effect in the signal ratio, not every such curve was filed as active; the % refers to the signal ratio; note: potency is the fitted concentration of half-maximal effect; for activation: series mostly up to about 92 µM; % of control where 0% means no effect); details: HCT-116 p53RE-bla, beta-lactamase FRET ratio, 16 h; activation: stronger effect = higher value
How it was run: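 Cell-based beta-lactamase reporter (p53 response elements, HCT-116 background). After a 5-hour preincubation, cells received compound for 16 hours at 37 C; substrate development ran 2 hours at room temperature.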

[17] = qHTS assay for environmental chemicals that activate the Aryl hydrocarbon Receptor (AhR) signaling pathway (AID 651777; active = well fitted curve in the direction sought with a large enough effect; an effect the other way counts as inactive or inconclusive; note: % of control where 0% means no effect; nearly all actives have a fitted effect of over 15% in size); details: 1A2-DRE human hepatoma cells, luciferase, 24 h; activation: stronger effect = higher value
How it was run: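 Measured luciferase activity, read 30 min after One-Glo addition at room temperature, from human hepatoma cells bearing a dioxin response element–CYP1A2 promoter reporter and exposed to compound for 24 hr at 37 C.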

[18] = target: Retinoic acid receptor RXR-alpha (Homo sapiens) (UniProt P19793); assay: qHTS assay for small molecule agonists of retinoid X receptor alpha signaling (AID 588544);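 note: 0% = DMSO basal wells and 100% = reference agonist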
[19] = target: Bile acid receptor (Homo sapiens) (UniProt Q96RI1); assay: qHTS assay for small molecule agonists of farnesoid X receptor signaling (AID 588527); details: HEK293T FXR-UAS-bla, beta-lactamase ratio, 16 h; activation: stronger effect = higher value;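 note: series mostly up to about 77 µM; 0% = vehicle basal and 100% = reference agonist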
Chain of Bile acid receptor (Homo sapiens) (Q96RI1 whole entry, looked up): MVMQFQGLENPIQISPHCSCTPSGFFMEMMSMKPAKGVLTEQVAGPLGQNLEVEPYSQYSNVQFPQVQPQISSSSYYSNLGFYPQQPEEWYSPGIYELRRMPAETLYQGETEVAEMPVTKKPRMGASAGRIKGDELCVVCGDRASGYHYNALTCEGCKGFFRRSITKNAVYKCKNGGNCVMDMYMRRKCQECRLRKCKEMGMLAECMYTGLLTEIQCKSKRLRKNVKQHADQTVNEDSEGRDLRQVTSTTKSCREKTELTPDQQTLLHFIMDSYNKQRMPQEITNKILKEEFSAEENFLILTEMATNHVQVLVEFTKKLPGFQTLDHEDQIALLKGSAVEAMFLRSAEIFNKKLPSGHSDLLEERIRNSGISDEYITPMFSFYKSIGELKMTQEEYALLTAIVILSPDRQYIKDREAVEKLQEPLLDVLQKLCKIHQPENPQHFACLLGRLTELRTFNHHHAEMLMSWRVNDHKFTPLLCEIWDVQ
How it was run: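 FXR-UAS-bla HEK293T, 10% dialyzed FBS; cpds up to 92 uM titration, 16 h 37 C; CCF4 dye 2 h RT; fluorescence. Normalized to chenodeoxycholic acid 100 uM (100%) and DMSO (0%); Hill fit gives EC50, efficacy.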

Chain of Peroxisome proliferator-activated receptor delta (Homo sapiens) (Q03181 whole entry, looked up): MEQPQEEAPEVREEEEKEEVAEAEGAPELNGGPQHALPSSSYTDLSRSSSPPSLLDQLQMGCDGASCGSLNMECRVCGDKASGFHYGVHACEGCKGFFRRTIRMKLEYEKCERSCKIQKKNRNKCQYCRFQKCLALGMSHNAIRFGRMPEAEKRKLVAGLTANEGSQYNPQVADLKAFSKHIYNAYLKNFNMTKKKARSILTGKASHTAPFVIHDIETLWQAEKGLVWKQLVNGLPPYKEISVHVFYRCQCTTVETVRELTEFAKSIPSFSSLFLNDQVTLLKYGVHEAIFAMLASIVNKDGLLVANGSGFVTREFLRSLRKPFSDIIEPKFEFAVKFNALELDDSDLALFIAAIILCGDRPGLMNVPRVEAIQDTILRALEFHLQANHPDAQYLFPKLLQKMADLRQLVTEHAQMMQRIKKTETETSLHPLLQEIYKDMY

COP(=O)(OC)SCn1c(=O)oc2cc(Cl)cnc21
inactive: outcome [1] | outcome [2] | activation [3] -1.51% | max response [4] -1.8% | Potency [5] | max response [6] -47.9% | max response [7] -26% | Potency [8] | max response [9] -7.83%

COC(=O)c1c(C(F)F)nc(C(F)(F)F)c(C2=NCCS2)c1CC(C)C
-11.1%: max response [14]
-95%: max response [10]
inactive: outcome [1] | Potency [11] | Potency [12] | outcome [2] | Potency [13] | max response [15] -17.3% | activation [16] 6.04% | activation [3] -2.57% | activation [17] 2.1% | max response [4] -1.35% | Potency [5] | max response [6] 1.66% | max response [7] -8.01% | Potency [8]

N#Cc1cc(I)c(O)c(I)c1
43.3%: max response [10]
0.0011%: max response [14]
inactive: outcome [1] | Potency [11] | Potency [12] | outcome [2] | Potency [18] | Potency [13] | max response [15] -13.5% | activation [3] 1.07% | activation [17] -1.69% | Potency [5] | max response [6] -6.44% | max response [7] -4.72% | Potency [8] | max response [9] -7.71%
active: Potency [16] 44.7 µM | Potency [4] 15.8 µM

CCCCCCCCCCCCC1=C(OC(C)=O)C(=O)c2ccccc2C1=O
active: Potency [16] 11.2 µM
inactive: activation [19] -0.713% | outcome [2] | Potency [13] | activation [17] 1.53% | max response [4] -5.69% | Potency [5] | max response [6] -15.3% | max response [7] -22.1% | max response [9] 0.383%
